# From PubChem BioAssay (NCATS)
# Where “and” joins values, the source holds several entries; their conditions need not be identical. Equal entries are not always repeated. Records with an inconclusive call do not appear. Where a call stands in place of a potency, no number is given. Where a structure was tested more than once in an assay, its records may differ in their call. Calls of active or inactive are those of the source. The call rests on the fitted dose curve; in most records, active means well fitted curve in the direction sought with a large enough effect; inconclusive means small, poorly fitted or top-dose-only effect, or another doubt; inactive means no such curve, though single readings can be large; an effect the other way counts as inactive or inconclusive.
# Legend:
# C33A = assay: Primary qHTS to identify gynecologic anti-cancer compounds using libraries of approved drugs and bioactive compounds (AID 1345084); settings: Gynecologic cancer cell panel viability, ATPlite luminescence, 48 h; series mostly up to 57.5 µM; further: nearly all actives have a fitted effect of over 55% in size
# Procedure, shortened: (§1)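 ATP-based viability (ATPlite), 1,000 cells/well, 16 h pre-incubation, 48 h compound at 37 C, 5% CO2, 15 min RT before read.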
# CAOV3 = assay: as above; settings: Gynecologic cancer cell panel viability, ATPlite luminescence, 48 h; series mostly up to 57.5 µM
# Procedure, shortened: as §1
# Es-2 = assay: as above; settings: Gynecologic cancer cell panel viability, ATPlite luminescence, 48 h; series mostly up to 57.5 µM
# Procedure, shortened: as §1
# HeLa = assay: as above; settings: Gynecologic cancer cell panel viability, ATPlite luminescence, 48 h; series mostly up to 57.5 µM
# Procedure, shortened: as §1
# OV90 = assay: as above; settings: Gynecologic cancer cell panel viability, ATPlite luminescence, 48 h; series mostly up to 57.5 µM
# Procedure, shortened: as §1
# PA-1 = assay: as above; settings: Gynecologic cancer cell panel viability, ATPlite luminescence, 48 h; series mostly up to 57.5 µM
# Procedure, shortened: as §1
# Tov-21-G = assay: as above; settings: Gynecologic cancer cell panel viability, ATPlite luminescence, 48 h; series mostly up to 57.5 µM
# Procedure, shortened: as §1
# Tov112D = assay: as above; settings: Gynecologic cancer cell panel viability, ATPlite luminescence, 48 h; series mostly up to 57.5 µM
# Procedure, shortened: as §1
# MKL-1 = assay: qHTS assay to identify novel small-molecules to repurpose for Merkel cell carcinoma treatment (AID 1296009); settings: MCC and control cell lines, CellTiter-Glo viability, 72 h; series mostly up to 46 µM; further: nearly all actives have a fitted effect of over 60% in size
# Procedure, shortened: (§2)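 72 hr, 37 degree celsius; NPC 8-pt / MIPE 11-pt dose response; compound pinned in DMSO; CellTiter-Glo, 10 min RT, luminescence; normalized to no-cell and DMSO controls.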
# MKL-2 = assay: as above; settings: MCC and control cell lines, CellTiter-Glo viability, 72 h; series mostly up to 46 µM
# Procedure, shortened: as §2
# WaGa = assay: as above; settings: MCC and control cell lines, CellTiter-Glo viability, 72 h; series mostly up to 46 µM
# Procedure, shortened: as §2
# Hek293T = assay: Primary qHTS to identify gynecologic anti-cancer compounds using libraries of approved drugs and bioactive compounds (AID 1345084); settings: Gynecologic cancer cell panel viability, ATPlite luminescence, 48 h, control line for the selectivity index; series mostly up to 57.5 µM; further: nearly all actives have a fitted effect of over 55% in size
# Procedure, shortened: as §1
# JEG-3 = assay: as above; settings: Gynecologic cancer cell panel viability, ATPlite luminescence, 48 h; series mostly up to 57.5 µM
# Procedure, shortened: as §1
# SKOV3 = assay: as above; settings: Gynecologic cancer cell panel viability, ATPlite luminescence, 48 h; series mostly up to 57.5 µM
# Procedure, shortened: as §1
# [1] = qHTS assay to identify inhibitors of the type 1 interferon - major histocompatibility complex class I in skeletal muscle: Counter screen cell viability and HiBit confirmation (AID 1347412); settings: iHSKM muscle cells + IFN-b, HiBiT or CellTiter-Glo, 24 h; for activity change, negative = inhibition: at 45.9 µM (top of the series); on all read-outs here: nearly all actives have a fitted effect of over 60% in size
# Procedure, shortened: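 HLA-B*08:01–HiBiT knock-in immortalized human myoblasts (C25cl48) stimulated with 4.0 ng/ml human IFN-beta and dosed with compound in a 12-point 1:3 titration (top final 46 uM). After 24 hrs at 37 C, HiBiT lytic luminescence or CellTiter Glo ATP read out.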
# UISO = assay: qHTS assay to identify novel small-molecules to repurpose for Merkel cell carcinoma treatment (AID 1296009); settings: MCC and control cell lines, CellTiter-Glo viability, 72 h; series mostly up to 46 µM; further: nearly all actives have a fitted effect of over 60% in size
# Procedure, shortened: as §2
# CASKI = assay: Primary qHTS to identify gynecologic anti-cancer compounds using libraries of approved drugs and bioactive compounds (AID 1345084); settings: Gynecologic cancer cell panel viability, ATPlite luminescence, 48 h; series mostly up to 57.5 µM; further: nearly all actives have a fitted effect of over 55% in size
# Procedure, shortened: as §1
# astro = assay: Drug repurposing screens with cells derived from glioblastoma tumor samples (AID 1345199); settings: viability, ATP luminescence, 48 h; series mostly up to 45.9 µM; further: nearly all actives have a fitted effect of over 40% in size
# Procedure, shortened: (§3)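 Four patient lines of CD133+ GBM neurospheres were screened at several concentrations; hits were retested in those lines plus three slower-growing GBM lines, using 48-hour treatment and ATP-based viability.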
# NIH3T3 = assay: qHTS assay to identify novel small-molecules to repurpose for Merkel cell carcinoma treatment (AID 1296009); settings: MCC and control cell lines, CellTiter-Glo viability, 72 h; at 44.8 µM (top of the series) unless noted; further: nearly all actives have a fitted effect of over 60% in size
# Procedure, shortened: as §2
# [2] = Drug repurposing screens with cells derived from glioblastoma tumor samples (AID 1345199); settings: GBM patient neurospheres viability, ATP luminescence, 48 h; further: nearly all actives have a fitted effect of over 40% in size
# Procedure, shortened: as §3
# [3] = at 45.9 µM (top of the series), tumour line B
# [4] = at 45.9 µM (top of the series), tumour line D
# [5] = at 46 µM (top of the series), tumour line A
# Potency means the concentration at half of the fitted maximal effect.
smiles,measurement,setting,value
CCCCc1ccc2nc(NC(=O)OC)[nH]c2c1,Potency,C33A,794 nM (active)
same,Potency,CAOV3,inactive
same,Potency,Es-2,562 nM (active)
same,Potency,HeLa,398 nM (active)
same,Potency,OV90,1.58 µM (active)
same,Potency,PA-1,282 nM (active)
same,Potency,Tov-21-G,631 nM (active)
same,Potency,Tov112D,251 nM (active)
Cc1nc(Nc2ncc(C(=O)Nc3c(C)cccc3Cl)s2)cc(N2CCN(CCO)CC2)n1,Potency,MKL-1,inactive
same,Potency,MKL-2,inactive
same,Potency,WaGa,inactive
same,Potency,C33A,inactive
same,Potency,CAOV3,8910 nM (active)
same,Potency,HeLa,inactive
same,Potency,Hek293T,inactive
same,Potency,JEG-3,inactive
same,Potency,PA-1,251 nM (active)
same,Potency,SKOV3,14100 nM (active)
same,Potency,Tov112D,inactive
CCCOc1ccc2nc(NC(=O)OC)[nH]c2c1,Potency,CAOV3,inactive
same,Potency,Es-2,631 nM (active)
same,Potency,HeLa,282 nM (active)
same,Potency,JEG-3,1000 nM (active)
same,Potency,PA-1,282 nM (active)
same,Potency,Tov-21-G,316 nM (active)
same,Potency,Tov112D,316 nM (active)
same,"activity change, negative = inhibition",[1]; Viability,-24.3% (inactive)
O=c1ccc2ccc(O)c(O)c2o1,Potency,UISO,inactive
C=C(c1ccc(C(=O)O)cc1)c1cc2c(cc1C)C(C)(C)CCC2(C)C,Potency,C33A,inactive
same,Potency,CASKI,inactive
same,Potency,Es-2,inactive
same,Potency,HeLa,inactive
same,Potency,Hek293T,inactive
same,Potency,JEG-3,inactive
same,Potency,OV90,inactive
same,Potency,PA-1,inactive
same,Potency,SKOV3,inactive
same,Potency,Tov-21-G,inactive
same,Potency,Tov112D,inactive
CCOC(=O)C(C)Oc1cccc2c(=O)n(CC(=O)Nc3ccc4c(c3)OCCO4)ccc12 (stereo not given),Potency,MKL-1,inactive
same,Potency,UISO,inactive
same,Potency,WaGa,inactive
COCCCN1CCC(NC(=O)c2cc(Cl)c(N)c3c2OCC3)CC1,Potency,C33A,inactive
same,Potency,CAOV3,inactive
same,Potency,CASKI,inactive
same,Potency,Es-2,inactive
same,Potency,HeLa,inactive
same,Potency,Hek293T,inactive
same,Potency,JEG-3,inactive
same,Potency,OV90,inactive
same,Potency,PA-1,inactive
same,Potency,Tov-21-G,inactive
same,Potency,Tov112D,inactive
O=C(NOCC1CC1)c1ccc(F)c(F)c1Nc1ccc(I)cc1Cl,Potency,MKL-1,18.8 µM (active) and 20.9 µM (active)
same,Potency,UISO,15000 nM (active)
same,Potency,WaGa,15 µM (active)
same,Potency,C33A,inactive
same,Potency,CASKI,inactive
same,Potency,Es-2,inactive
same,Potency,HeLa,inactive
same,Potency,Hek293T,inactive
same,Potency,JEG-3,inactive
same,Potency,OV90,7.08 µM (active) and 3.55 µM (active)
same,Potency,SKOV3,inactive
same,Potency,Tov112D,28.2 µM (active) and inactive
same,Potency,astro,2510 nM (active)
CC1(C)CCC(C)(C)c2cc(NC(=O)c3ccc(C(=O)O)cc3)ccc21,Potency,MKL-1,inactive
same,outcome,NIH3T3,inactive
same,Potency,UISO,inactive
same,Potency,WaGa,inactive
same,Potency,C33A,inactive
same,Potency,CAOV3,inactive
same,Potency,CASKI,inactive
same,Potency,Es-2,inactive
same,Potency,HeLa,inactive
same,Potency,Hek293T,inactive
same,Potency,JEG-3,inactive
same,Potency,OV90,inactive
same,Potency,PA-1,inactive
same,Potency,Tov-21-G,inactive
same,Potency,Tov112D,inactive
same,"activity, negative = cell killing",[2]; [3],-10.2% (inactive)
same,"activity, negative = cell killing",[2]; [4],-17.2% (inactive)
same,"activity, negative = cell killing",[2]; [5],-36.1% (inactive)
same,"activity change, negative = inhibition",[1]; HiBiT,1.95% (inactive)
same,"activity change, negative = inhibition",[1]; Viability,-0.914% (inactive)
COc1cc(Nc2c(C#N)cnc3cc(OCCCN4CCN(C)CC4)c(OC)cc23)c(Cl)cc1Cl,Potency,MKL-1,8.41 µM (active) and inactive
same,Potency,MKL-2,inactive
same,Potency,WaGa,29.9 µM (active) and inactive
same,Potency,C33A,14100 nM (active)
same,Potency,CAOV3,6310 nM (active)
same,Potency,Es-2,6.31 µM (active) and 14.1 µM (active)
same,Potency,HeLa,25.1 µM (active) and inactive
same,Potency,PA-1,11200 nM (active)
same,Potency,SKOV3,10000 nM (active)
same,Potency,[1]; HiBiT,11100 nM (active)
same,Potency,[1]; Viability,24900 nM (active)
COc1cc(C(C)=O)ccc1OCCCN1CCC(c2noc3cc(F)ccc23)CC1,Potency,MKL-1,inactive
same,outcome,NIH3T3,inactive
same,Potency,UISO,inactive
same,Potency,WaGa,inactive
same,Potency,C33A,inactive
same,Potency,CAOV3,inactive
same,Potency,CASKI,inactive
same,Potency,Es-2,inactive
same,Potency,HeLa,inactive
same,Potency,JEG-3,inactive
same,Potency,PA-1,inactive
same,Potency,Tov-21-G,inactive
same,Potency,Tov112D,inactive
same,Potency,astro,inactive
Cc1ccc(C(=O)c2cc(O)c(O)c([N+](=O)[O-])c2)cc1,Potency,MKL-1,inactive
same,Potency,UISO,inactive
same,Potency,WaGa,inactive
same,Potency,C33A,inactive
same,Potency,CAOV3,inactive
same,Potency,CASKI,inactive
same,Potency,Es-2,inactive
same,Potency,Hek293T,inactive
same,Potency,JEG-3,inactive
same,Potency,OV90,inactive
same,Potency,SKOV3,inactive
same,Potency,Tov-21-G,inactive
same,Potency,Tov112D,inactive
same,"activity, negative = cell killing",[2]; [3],-17.5% (inactive)
CC(=O)O[C@H]1C(=O)[C@@]2(C)C([C@H](OC(=O)c3ccccc3)[C@]3(O)C[C@H](OC(=O)[C@H](O)[C@@H](NC(=O)c4ccccc4)c4ccccc4)C(C)=C1C3(C)C)[C@]1(OC(C)=O)CO[C@@H]1C[C@@H]2O (stereo not given in full),Potency,MKL-1,inactive
same,Potency,MKL-2,inactive
same,Potency,CAOV3,inactive
same,Potency,Es-2,282 nM (active)
same,Potency,HeLa,79.4 nM (active)
same,Potency,Hek293T,inactive
same,Potency,JEG-3,inactive
same,Potency,OV90,inactive
O=C(O)c1cc(=O)c2c(OCC(O)COc3cccc4oc(C(=O)O)cc(=O)c34)cccc2o1,Potency,C33A,inactive
same,Potency,CAOV3,inactive
same,Potency,CASKI,inactive
same,Potency,Es-2,inactive
same,Potency,HeLa,inactive
same,Potency,Hek293T,inactive
same,Potency,OV90,inactive
same,Potency,PA-1,inactive
same,Potency,SKOV3,inactive
same,Potency,Tov-21-G,inactive
same,Potency,Tov112D,inactive
same,"activity, negative = cell killing",[2]; [3],-3.77% (inactive)
same,"activity, negative = cell killing",[2]; [4],-23.3% (inactive)
same,"activity, negative = cell killing",[2]; [5],-3.33% (inactive)
same,"activity, negative = cell killing","[2]; at 46.1 µM (top of the series), tumour line C",5.01% (inactive)
same,Potency,astro,inactive
CN(C)[C@@H](CCOc1cccc2ccccc12)c1ccccc1,Potency,MKL-1,inactive
same,Potency,UISO,inactive
same,Potency,C33A,inactive
same,Potency,CAOV3,inactive
same,Potency,CASKI,inactive
same,Potency,Es-2,inactive
same,Potency,HeLa,inactive
same,Potency,JEG-3,inactive
same,Potency,PA-1,inactive
same,Potency,Tov-21-G,inactive
same,Potency,Tov112D,inactive
